# Measurements from PubChem BioAssay AID504848 (National Center for Advancing Translational Sciences (NCATS), 2011).
# Out of some 2,300 compounds screened, about 1,400 (61%) were called active. About 29% were inconclusive and are not listed. Calls come from the whole dose curve; as a rule, active = well fitted inhibition curve with a large enough effect; inconclusive = small, poorly fitted or top-dose-only effect, or effect the other way; inactive = no such curve, though single readings can be large or run the other way. So high a share suggests a set chosen from earlier hits. The list shows a part of the results.
# Assay: Confirmation screen for delayed death inhibitors of the malarial parasite plastid, 96 hour incubation; note: nearly all actives have a fitted effect of over 60% in size
# Details: P. falciparum luciferase growth in erythrocytes; series mostly up to 28.7 µM
# Summary of the method: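 Two-generation (96 h, 37 C) exposure of P. falciparum carrying an integrated firefly luciferase reporter in erythrocytes, 0.1% parasitemia and 2% hematocrit final, Albumax-supplemented RPMI. Luminescence decrease measures growth inhibition.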
# Potency is the fitted concentration of half-maximal effect.
row,SMILES,Potency
1,CC(=O)/C(C#N)=C1\NC(=O)C(Cc2ccc(C)c(Cl)c2)S1 (stereo not drawn),12.6 µM (active)
2,Fc1ccc2cnc(-c3ccccc3)c(-c3ccc(C(F)(F)F)cc3)c2c1,14.1 µM (active)
3,O=C(/C=C/c1ccccc1Cl)c1ccccc(=O)c1O,6.31 µM (active)
4,CCOc1ccc(C(C)=O)cc1COc1ccc(-c2nnco2)cc1,11.2 µM (active)
5,Nc1c(N(Cc2ccco2)C(=O)c2ccc(Br)cc2)c(=O)[nH]c(=O)n1Cc1ccccc1,inactive
6,C/C(=N/OCO/N=C(\C)c1ccccc1)c1ccccc1,inactive
7,Cc1ccc(/C=C/c2ccc(N(C)C)cc2)[n+](C)c1,0.501 µM (active)
8,O=C(CCl)Nc1cccc2ncccc12,3.55 µM (active)
9,CCOC(=O)NC(=O)COC(=O)c1ccc(O)cc1,inactive
10,CCOc1ccc(Cl)cc1C1=CC(=O)C[C@H](c2ccc(OC)cc2)C1,12.6 µM (active)
11,O=C(NCCCn1ccnc1)C(=O)NCC1OCCN1S(=O)(=O)c1ccc(F)cc1 (stereo not drawn),inactive
12,CCCn1cc(S(=O)(=O)c2ccc(Cl)cc2)c(=O)c2cc(OC)ccc21,11.2 µM (active)
13,CCOC(=O)c1cc(-c2ccccc2)sc1NC(=O)C(C)OC(=O)c1cccnc1Cl (stereo not drawn),6.31 µM (active)
14,CCc1nc(SCC(=O)Nc2ccccc2OC)c2c(C)c(C)sc2n1,12.6 µM (active)
15,COc1ccc([C@@]2(C(C)C)ON(c3ccccc3C(F)(F)F)C2=O)cc1,0.501 µM (active)
16,CCOC(=O)C1(CCc2ccccc2)CCN(Cc2ccccn2)CC1,2.51 µM (active)
17,CCOC(=O)N1C/C(=C\c2ccccc2)C(=O)/C(=C/c2ccccc2)C1,4.47 µM (active)
18,O=C(COc1ccccc1)N1c2ccccc2Sc2ccccc21,11.2 µM (active)
19,CCCCN(CCCNC(=O)c1ccc(CS(=O)(=O)c2ccc(OC)cc2)o1)Cc1ccccc1,5.01 µM (active)
20,CC(C)=N/N=C1/NC(=O)C(Cc2ccccc2)S1 (stereo not drawn),7.94 µM (active)
21,O=C(Nc1cccc([N+](=O)[O-])c1)c1ccc2nsnc2c1,inactive
22,Fc1cccc(CNc2ncnc3ccc(-c4ccc5c(c4)OCO5)cc23)c1,4.47 µM (active)
23,CCc1ccc(-c2nc3ccc(Br)cc3c(C(=O)O)c2C)s1,inactive
24,O=c1c(Cl)cc(Cl)nn1-c1ccccc1,12.6 µM (active)

row,SMILES,Potency
1,Cc1ccc(NC(=O)/C(=C\c2ccc([N+](=O)[O-])cc2)NC(=O)c2ccccc2)cc1,2.82 µM (active)
2,COc1ccc(-c2c(-c3ccc(OC)c(C)c3O)n[nH]c2C)cc1,10 µM (active)
3,Cc1oc2c(c1C(=O)N1CCOCC1)C(=O)c1ccccc1C2=O,1.58 µM (active)
4,COc1cc(OC)cc(C(=O)Nc2ccc3c(c2)CCCN3C(=O)c2cccs2)c1,11.2 µM (active)
5,O=C(CCN1C(=O)C2CC=C(Cl)CC2C1=O)NCc1ccccc1 (stereo not drawn),inactive
6,COC(=O)C1=C(C)Nc2ncnn2C1c1ccccn1 (stereo not drawn),inactive
7,CN(C)S(=O)(=O)c1ccc(NCC2COc3ccccc3O2)c([N+](=O)[O-])c1 (stereo not drawn),12.6 µM (active)
8,O=C(NC1CC1)C1=C[C@@H](C2CCCCC2)C[C@@H](OCc2ccc(CO)cc2)O1,10 µM (active)
9,O=C(Nc1ccc(N2CCN(C(=O)c3cccs3)CC2)cc1)c1ccc([N+](=O)[O-])o1,2.24 µM (active)
10,C#CCn1c(S(=O)(=O)Cc2ccc(C)cc2)nc(-c2ccccc2)c1-c1ccccc1,12.6 µM (active)
11,COc1ccccc1Nc1nnc(SCC(=O)N2CCCC2)s1,2.51 µM (active)
12,CC(SC#N)C(=O)C12CC3CC(CC(C3)C1)C2 (stereo not drawn),12.6 µM (active)
13,O=C1c2ccccc2C(=Nc2ccccc2)C1c1cccc(Br)c1 (stereo not drawn),3.98 µM (active)
14,O=C(Nc1ccccc1N1CCOCC1)c1cccc(S(=O)(=O)N2CCOCC2)c1,11.2 µM (active)
15,O=C(Nc1ccccc1SCC1CSc2nc3ccccc3c(=O)n21)c1ccccc1 (stereo not drawn),12.6 µM (active)
16,Cc1ccc(NC2=CC(=O)CC(C)(C)C2)cc1Cl,12.6 µM (active)
17,Cc1ccccc1NC1=NCC(c2ccc([N+](=O)[O-])cc2)S1 (stereo not drawn),11.2 µM (active)
18,CCCOc1ccccc1/C=C1\SC(N2CCCCC2)=NC1=O,0.891 µM (active)
19,O=C(CCN1C(=O)/C(=C/c2ccccc2)SC1=S)N[C@@H](CO)Cc1ccccc1,12.6 µM (active)
20,Cn1c2ccccc2c(=O)c2ccc(C#Cc3ccc(N)cc3)cc21,11.2 µM (active)
21,COc1ccc(-c2cc(-c3ccccc3)nc(SCC(=O)Nc3nccs3)c2C#N)cc1,2 µM (active)
22,Cc1ccc(NC(=O)c2cc(S(=O)(=O)N3CCc4ccccc43)cn2C)cc1,11.2 µM (active)
23,CC1(C)Cc2c(ccc3ccccc23)C(c2cc3ccccc3oc2=O)=N1,4.47 µM (active)
24,O=[N+]([O-])c1cncc([N+](=O)[O-])c1Nc1cccc(O)c1,12.6 µM (active)

row,SMILES,Potency
1,Cc1cc(=O)n2nc(N3CCCC(C(=O)NCc4ccc(Cl)cc4)C3)sc2n1 (stereo not drawn),11.2 µM (active)
2,COc1cc(/C=C2\CC(C(C)(C)C)C/C(=C\c3cc(OC)c(OC)c(OC)c3)C2=O)cc(OC)c1OC (stereo not drawn),3.16 µM (active)
3,Cc1ccc(S(=O)(=O)N2CCN(c3ccc(C(=O)N4CCOCC4)cc3[N+](=O)[O-])CC2)cc1,4.47 µM (active)
4,CSc1nnc2c3ccccc3n(CCc3ccccc3)c2n1,15.8 µM (active)
5,Cc1cc(NC(=O)CN2C(=O)NC(c3ccccc3)(c3ccc(C)c(C)c3)C2=O)no1 (stereo not drawn),11.2 µM (active)
6,C=CCNC(=O)c1onc(CSc2cccc3ccccc23)c1C(=O)O,inactive
7,CCOC(=O)C1=C(C)NC(C)=C(C(=O)OCC)C1c1cc(N)ccc1OC(F)F,5.62 µM (active)
8,CCN(CC)S(=O)(=O)c1ccc(N2CCc3ccccc3C2)nc1,14.1 µM (active)
9,COc1cccc(COC(=O)C2CC(=O)N(Cc3ccco3)C2)c1OC (stereo not drawn),inactive
10,C=CCNC(=O)c1onc(CSc2ccc(Cl)cc2)c1C(=O)O,inactive
11,Cc1ccc(-c2cc(NC(=O)CCl)n(-c3ccccc3)n2)cc1,3.98 µM (active)
12,CCOC(=O)C1CCCCN1Cc1cccc(OCc2ccccc2)c1 (stereo not drawn),12.6 µM (active)
13,CCCCCCCNC(=O)C1(CC2CC(c3ccc(Cl)cc3)=NO2)CCN(C(=O)Cc2ccc(F)cc2)CC1 (stereo not drawn),7.94 µM (active)
14,CCC[C@H]1C[C@H](C(=O)N[C@@H]([C@H]2O[C@@H](SC)[C@@H](O)[C@@H](O)[C@@H]2O)[C@H](C)Cl)N(C)C1,0.199 µM (active)
15,COC(=O)C(=Cc1ccccc1[N+](=O)[O-])C(=O)OC,3.98 µM (active)
16,COC(=O)C1=C(C)NC2=C(C(=O)CC(c3cccs3)C2)C1c1ccsc1 (stereo not drawn),12.6 µM (active)
17,O=C(/C=C/c1c(F)cccc1Cl)c1ccc(O)cc1,12.6 µM (active)
18,COc1ccccc1OCCCOc1cccc(/C=C2\SC(=O)NC2=O)c1,11.2 µM (active)
19,CCOc1ccc(C(=O)Nc2ccc(N3CCN(C)CC3)cc2)cc1,15.8 µM (active)
20,CCC(C)[C@H](NC(=O)[C@H](Cc1ccccc1)n1c(=O)[nH]c2ccccc2c1=O)C(=O)NCC1CCC(C(=O)O)CC1 (stereo partly drawn),11.2 µM (active)
21,CCNC(=O)NC(=O)C(C)OC(=O)c1oc2ccccc2c1CSC1CCCCC1 (stereo not drawn),inactive
22,Cc1ccc(-c2cc(C(=O)N/N=C/C=C/c3ccco3)c3ccccc3n2)cc1C,14.1 µM (active)
23,COc1cc(NC(=O)C2CCN(S(=O)(=O)c3ccc(N4CCCC4=O)cc3)CC2)cc(OC)c1,5.01 µM (active)
24,COc1ccc(Cl)cc1NC(=O)C(=O)NCc1ccncc1,inactive

row,SMILES,Potency
1,N#CCc1nc(C(c2ccccc2)c2ccccc2)no1,7.08 µM (active)
2,CCN(CC)C(=O)CSc1nc(COc2ccccc2)nc2ccccc12,11.2 µM (active)
3,O=C(CC1Sc2ccccc2NC1=O)OCc1cc(=O)oc2cc(O)ccc12 (stereo not drawn),7.08 µM (active)
4,Cc1sc(NC(=O)c2c(F)cccc2F)nc1-c1ccccc1,inactive
5,CCOc1ccc2nc(C)cc(Nc3cccc([N+](=O)[O-])c3)c2c1,2 µM (active)
6,O=C(O)c1cc2ccccc2c(N=Nc2cccnc2)c1O,3.98 µM (active)
7,O=C(O)c1ccccc1NS(=O)(=O)c1cccc(-n2sc3ccccc3c2=O)c1,12.6 µM (active)
8,O=S(=O)(Nc1cccc2ncccc12)c1cccs1,3.55 µM (active)
9,NC(=O)COc1ccc(NC(=O)CC23CC4CC(CC(C4)C2)C3)cc1,11.2 µM (active)
10,Cn1c(CCN2CCCC2)nc2cc(NS(=O)(=O)c3ccc(Cl)cc3)ccc21,6.31 µM (active)
11,CCCCCCC1C(C#N)=C(N)OC2=C1C(=O)CCC2 (stereo not drawn),inactive
12,COC(=O)c1ccc(COc2ccc(-c3nnn(CC(N)=O)n3)cc2)cc1,1.58 µM (active)
13,COc1cc(C(=O)Nc2ccc(S(=O)(=O)Nc3cc(C)on3)cc2)cc(OC)c1OC,inactive
14,N=c1c2c3c(sc2ncn1Cc1ccccc1)CCCC3,inactive
15,CCOc1ccccc1NC(=O)c1cc(S(=O)(=O)NCc2ccco2)ccc1F,11.2 µM (active)
16,Cc1cccc[n+]1CC(=O)c1ccc(NC(=O)c2ccccc2)cc1,5.01 µM (active)
17,COc1ccc(NC(=O)NC2CCCc3ccccc32)c(OC)c1 (stereo not drawn),6.31 µM (active)
18,COCCN(C(=O)c1ccccc1F)c1nnc(-c2ccc(OC)cc2)s1,7.08 µM (active)
19,Cc1ccc(OCCn2cc(C(=S)N3CCCC3)c3ccccc32)cc1C,14.1 µM (active)
20,O=C(c1ccc([N+](=O)[O-])cc1)n1nc(-c2ccccc2)nc1NCc1ccc(F)cc1,10 µM (active)
21,O=C(c1cc(COc2cccc(C(F)(F)F)c2)on1)N1CCC(Oc2cccnc2)CC1,14.1 µM (active)
